In PubChem BioAssay (Tox21):
Results filed as inconclusive are left out. Activity calls are given as the source filed them. Unless noted, the call rests on the fitted dose curve; in most records, active means well fitted curve in the direction sought with a large enough effect in the repeat runs; inconclusive means weak or mixed curves; inactive means no such curve, though single readings can be large; an effect the other way counts as inactive or inconclusive.

Assays:
[1] = qHTS assay to identify small molecule HDAC inhibitors (AID 1259364); further: nearly all actives have a fitted effect of over 45% in size; further: potency means the concentration at half of the fitted maximal effect; on activity change, negative = inhibition: top concentration of the series differs between compounds
Method in brief: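 Wild-type HCT-116 cells were plated overnight, exposed to compounds for 2 h at 37 °C, then given HDAC-Glo class I/II luminogenic reagent for 30 min at room temperature before luminescence was read.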

[2] = qHTS assay to identify small molecule HDAC inhibitors - cell viability counter screen (AID 1259365); further: series mostly up to about 92 µM; nearly all actives have a fitted effect of over 50% in size
Method in brief: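 Wild-type HCT-116 cells, 1,500/well, cultured overnight, then compound-treated 2 h at 37 C. Viability measured as ATP luminescence with CellTiter-Glo after 30 min at room temperature.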

[3] = qHTS assay to identify small molecule agonists of the sonic hedgehog signaling (Shh) pathway - cell viability counter screen (AID 1259366); further: nearly all actives have a fitted effect of over 50% in size
Method in brief: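 NIH/3T3-derived Gli1-Luc reporter cells, 2,000 per well, received compound after 4 h and were treated about 23 h at 37C. Viability measured in the same wells by CellTiter-Fluor fluorescence after 1 h.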

[4] = qHTS assay to identify small molecule antagonists of the sonic hedgehog signaling (Shh) pathway - cell viability counter screen (AID 1259367); further: nearly all actives have a fitted effect of over 55% in size
Method in brief: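 NIH/3T3-derived Gli1-Luc reporter cells (2,000 per well) rested 4 hr at 37 C, then received DMSO compounds plus conditioned medium. After 23 hr of treatment, CellTiter-Fluor was added for 1 hr at 37C and fluorescence read.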

[5] = qHTS assay to identify small molecule agonists of the sonic hedgehog signaling (Shh) pathway (AID 1259368; calls by dose curve; further: series mostly up to about 92 µM; nearly all actives have a fitted effect of over 15% in size)
Method in brief: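 NIH/3T3-derived 3T3Gli1-Luc cells carrying a stably integrated Gli1 response element–firefly luciferase reporter were plated, left 4 hr at 37 C, then given compounds in DMSO for 24 hr. Luminescence was read 30 min after adding luciferase reagent.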

[6] = biological target: Estrogen receptor beta (Homo sapiens) (UniProt Q92731); test: qHTS assay to identify small molecule agonists of the estrogen receptor beta (ER-beta) signaling pathway (AID 1259377; active means well fitted activation curve with a large enough effect in the signal ratio in the repeat runs, not every such curve was filed as active; the % refers to the signal ratio; further: potency means the concentration at half of the fitted maximal effect)
Method in brief: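 ER-beta-UAS-bla HEK293T cells in medium with 2% charcoal-stripped FBS were exposed to compounds for 16 h at 37C. Beta-lactamase reporter activity was read as fluorescence after 2 h with LiveBLAzer B/G FRET substrate at room temperature.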

[7] = qHTS assay to identify small molecule agonists of the androgen receptor (AR) signaling pathway in the presence of an antagonist - cell viability counter screen (AID 1259379);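 further: MDA-kb2 human breast cancer cells carrying an MMTV luciferase reporter; series mostly up to about 92 µM; nearly all actives have a fitted effect of over 25% in size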
Method in brief: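 MDA-kb2 human breast carcinoma cells (stable MMTV-luciferase, AR/GR responsive) were seeded 3,000 cells/well, pre-incubated 5 hr at 37C without CO2, then given 3.0uM nilutamide and compounds at 15 concentrations for 16 hr. Viability was read by CellTiter-Fluor fluorescence.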

[8] = qHTS assay to identify small molecule agonists of the estrogen receptor beta (ER-beta) signaling pathway - cell viability counter screen (AID 1259380); further: nearly all actives have a fitted effect of over 30% in size
Method in brief: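 ER-beta-UAS-bla HEK293T cells in medium with 2% charcoal-stripped FBS were preincubated 6 hr at 37C, dosed with compound in DMSO for 16 hr, then after the bla read, CellTiter-Glo was added for 30 min at room temperature; luminescence recorded.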

[9] = biological target: Estrogen receptor beta (Homo sapiens) (UniProt Q92731); test: qHTS assay to identify small molecule antagonists of the estrogen receptor beta (ER-beta) signaling pathway (AID 1259378; active means well fitted inhibition curve with a large enough effect in the signal ratio in the repeat runs, not every such curve was filed as active; the % refers to the signal ratio)
Method in brief: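 ER-beta-UAS-bla HEK293T (GripTite) cells in 2% charcoal-stripped FBS medium were preincubated 6 hr at 37C, dosed with compound, then stimulated with 1 nM E2 (final) for 16 hr; beta-lactamase reporter read by B/G FRET fluorescence after 2 hr substrate loading.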

[10] = qHTS assay to identify small molecule antagonists of the sonic hedgehog signaling (Shh) pathway (AID 1259369; calls by dose curve; further: nearly all actives have a fitted effect of over 45% in size; further: potency means the concentration at half of the fitted maximal effect)
Method in brief: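 NIH/3T3-derived 3T3Gli1-Luc cells with stably integrated Gli1-Luc reporter were preincubated 4hr at 37 C, then given compounds in DMSO plus Shh conditioned medium and incubated 24hr. Firefly luciferase luminescence read after 30min reagent at room temperature.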
On the % scale 0 is the no-effect control and ±100 the full control effect.

Sequence of Estrogen receptor beta (Homo sapiens) (Q92731 whole entry, looked up): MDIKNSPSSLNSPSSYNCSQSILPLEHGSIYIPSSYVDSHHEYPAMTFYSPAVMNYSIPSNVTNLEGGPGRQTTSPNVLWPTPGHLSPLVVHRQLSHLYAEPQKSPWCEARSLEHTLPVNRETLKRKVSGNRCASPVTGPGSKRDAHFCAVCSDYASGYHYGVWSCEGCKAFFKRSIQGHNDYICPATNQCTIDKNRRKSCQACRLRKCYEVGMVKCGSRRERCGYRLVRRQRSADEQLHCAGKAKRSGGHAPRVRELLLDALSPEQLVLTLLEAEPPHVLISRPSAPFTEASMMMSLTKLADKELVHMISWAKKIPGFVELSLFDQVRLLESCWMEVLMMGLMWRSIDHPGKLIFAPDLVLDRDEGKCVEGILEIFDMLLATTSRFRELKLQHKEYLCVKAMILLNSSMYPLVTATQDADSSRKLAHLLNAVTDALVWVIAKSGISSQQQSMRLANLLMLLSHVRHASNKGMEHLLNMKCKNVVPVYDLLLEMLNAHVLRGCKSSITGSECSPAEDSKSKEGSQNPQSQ

O=C=NCC1CCCC(CN=C=O)C1 (stereo not given)
inactive: Potency [1] | outcome [2] | outcome [3] | outcome [4] | outcome [5] | Potency [6] | outcome [7] | outcome [8]

CCC(=O)Oc1ccc2c(c1)CC[C@@H]1[C@@H]2CC[C@@]2(C)[C@H]1C[C@@H](OC(=O)CC)[C@@H]2OC(=O)CC
active: Potency [6] 0.0211 µM
inactive: Potency [1] | outcome [2] | outcome [3] | outcome [4] | outcome [5] | outcome [7] | outcome [8]

O=C(Cl)c1ccccc1[N+](=O)[O-]
inactive: Potency [1] | outcome [2] | outcome [3] | outcome [4] | outcome [5] | Potency [6] | Potency [9] | outcome [7] | outcome [8]

CCCCOC(=O)C(C)O (stereo not given)
inactive: Potency [1] | outcome [2] | outcome [3] | outcome [4] | outcome [5] | Potency [10] | outcome [7] | outcome [8]

CC/C=C\CCOC(=O)c1ccccc1O
inactive: outcome [2] | outcome [3] | outcome [4] | outcome [5] | Potency [9] | outcome [7] | outcome [8]
active: Potency [1] 15.4 µM

CC(O)CC(C)O (stereo not given)
inactive: Potency [1] | outcome [2] | outcome [3] | outcome [4] | outcome [5] | Potency [10] | outcome [7] | outcome [8]

C=CC(=O)CCCCC
inactive: Potency [1] | outcome [2] | outcome [3] | outcome [4] | outcome [5] | Potency [10] | outcome [7] | outcome [8]

CN(C)CCCCl
inactive: Potency [1] | outcome [2] | outcome [3] | outcome [4] | outcome [5] | Potency [10] | outcome [7] | outcome [8]

CCCCC1CCC(O)CC1 (stereo not given)
inactive: Potency [1] | outcome [2] | outcome [3] | outcome [4] | outcome [5] | Potency [10] | outcome [7] | outcome [8]

CCCCCC(C)O (stereo not given)
inactive: Potency [1] | outcome [2] | outcome [3] | outcome [4] | outcome [5] | Potency [10] | outcome [7] | outcome [8]

O=C(CCCl)NCCc1ccccc1
inactive: Potency [1] | outcome [2] | outcome [3] | outcome [4] | outcome [5] | Potency [6] | Potency [9] | outcome [7] | outcome [8]

O=C(Cn1ccnc1[N+](=O)[O-])NCc1ccccc1
inactive: Potency [1] | outcome [2] | outcome [3] | outcome [4] | outcome [5] | Potency [6] | Potency [9] | outcome [7] | outcome [8]

CC(=O)C1C(=O)C=C(C)OC1=O (stereo not given)
inactive: Potency [1] | outcome [2] | outcome [3] | outcome [4] | outcome [5] | Potency [6] | Potency [9] | outcome [7] | outcome [8]

COCCc1ccccn1
inactive: Potency [1] | outcome [2] | outcome [3] | outcome [4] | outcome [5] | outcome [7] | outcome [8]

NCCOCCN
inactive: Potency [1] | outcome [2] | outcome [3] | outcome [4] | outcome [5] | Potency [10] | outcome [7] | outcome [8]

C=CCCCC
inactive: Potency [1] | outcome [2] | outcome [3] | outcome [4] | outcome [5] | Potency [10] | outcome [7] | outcome [8]

COc1cc2c(cc1OC)C(=O)C(CC1CCN(Cc3ccccc3)CC1)C2 (stereo not given)
inactive: Potency [1] | outcome [2] | outcome [3] | outcome [4] | outcome [5] | Potency [6] | outcome [7] | outcome [8]

CC(=O)O[C@H]1C[C@@H]2CC[C@@]1(C)C2(C)C
inactive: Potency [1] | outcome [2] | outcome [3] | outcome [4] | outcome [5] | Potency [6] | Potency [9] | outcome [7] | outcome [8]

Nc1nnnn1-c1ccccc1
inactive: Potency [1] | outcome [2] | outcome [3] | outcome [4] | outcome [5] | Potency [9] | outcome [7] | outcome [8]

CC(C)CCOC(=O)c1ccccc1
inactive: Potency [1] | outcome [2] | outcome [3] | outcome [4] | outcome [5] | Potency [10] | outcome [8]

COc1c2occc2c(OC)c2c(=O)cc(C)oc12
active: Potency [10] 11.9 µM
inactive: Potency [1] | outcome [2] | outcome [3] | outcome [4] | outcome [5] | outcome [7] | outcome [8]

CC(=O)CCC1=C(C)CCCC1(C)C
inactive: Potency [1] | outcome [2] | outcome [3] | outcome [4] | outcome [5] | Potency [6] | Potency [9] | outcome [7] | outcome [8]

C=CCCCCCCCC
inactive: Potency [1] | outcome [2] | outcome [3] | outcome [4] | outcome [5] | Potency [10] | outcome [7] | outcome [8]

O=C(O)[C@H](O)c1ccccc1
inactive: Potency [1] | outcome [2] | outcome [3] | outcome [4] | outcome [5] | Potency [10] | outcome [8]

Cc1c(N)cccc1Cl
inactive: Potency [1] | outcome [2] | outcome [3] | outcome [4] | outcome [5] | Potency [6] | Potency [9] | outcome [7] | outcome [8]

CCC(C)C(=O)OCCc1ccccc1 (stereo not given)
inactive: Potency [1] | outcome [2] | outcome [3] | outcome [4] | outcome [5] | outcome [7] | outcome [8]

O=C(O)CONC(=O)c1ccccc1
inactive: Potency [1] | outcome [2] | outcome [3] | outcome [4] | outcome [5] | Potency [10] | outcome [7] | outcome [8]

CCCCCCCCCCCCCCCCCCOCCO
inactive: activity change, negative = inhibition [1] -2.36% [at 19 µM] | activity change, negative = cytotoxicity [2] 0.0538% [at 19 µM] | viability change, negative = cytotoxic [3] 1.32% [at 19 µM] | viability change, negative = cytotoxic [4] -0.0007% [at 19 µM] | activity change [5] -0.0679% [at 18.9 µM] | activity, negative = inhibition [9] 4.09% [at 19 µM] | activity change, negative = cytotoxicity [7] -11.2% [at 19 µM] | activity change, negative = cytotoxicity [8] -1.63% [at 19 µM]

OC[C@H]1O[C@@H](O[C@@H]2[C@@H](CO)O[C@](O)(CO)[C@H]2O)[C@H](O)[C@@H](O)[C@H]1O
inactive: Potency [1] | outcome [2] | outcome [3] | outcome [4] | outcome [5] | Potency [10] | outcome [7] | outcome [8]

CC/C(C)=N\O[Si](C)(O/N=C(\C)CC)O/N=C(\C)CC
inactive: Potency [1] | outcome [2] | outcome [3] | outcome [4] | outcome [5] | Potency [10] | outcome [7] | outcome [8]

O=C1OCCO1
inactive: Potency [1] | outcome [2] | outcome [3] | outcome [5] | Potency [10] | outcome [7] | outcome [8]

CC1CC(=O)CC(C)(C)C1 (stereo not given)
inactive: Potency [1] | outcome [2] | outcome [3] | outcome [5] | Potency [10] | outcome [7]

CCCCCc1cccc(=O)o1
inactive: Potency [1] | outcome [2] | outcome [3] | outcome [5] | Potency [10] | Potency [6] | Potency [9] | outcome [7] | outcome [8]

c1ccc2c(CC3=NCCN3)cccc2c1
inactive: Potency [1] | outcome [2] | outcome [3] | outcome [4] | outcome [5] | outcome [7] | outcome [8]

Cc1c(Cl)cccc1Cl
inactive: Potency [1] | outcome [2] | outcome [3] | outcome [5] | Potency [10] | Potency [6] | Potency [9] | outcome [7] | outcome [8]

C=CCOC(=O)CCCCCC
inactive: Potency [1] | outcome [2] | outcome [3] | outcome [5] | Potency [10] | Potency [9] | outcome [7] | outcome [8]

COc1ccc2c(c1)c1c3n2CCN(C)C3=NCC1
inactive: Potency [1] | outcome [2] | outcome [3] | outcome [4] | outcome [5] | outcome [7] | outcome [8]

CCc1occc(=O)c1O
inactive: Potency [1] | outcome [2] | outcome [3] | outcome [5] | Potency [10] | outcome [8]

CNCCS(=O)(=O)O
inactive: Potency [1] | outcome [2] | outcome [3] | outcome [5] | Potency [10] | Potency [9] | outcome [7] | outcome [8]
